Paper PMC11006913
Residue numbers refer to the chain shown, from its start.

Experiments:
Test in all cases: PBM; 200 nM protein, PBS
Conditions in all cases: dsDNA, one strand shown
SIX6 [1] = target: T1, SIX6 (Homo sapiens, UniProt O95475 114-200, L167I)
T1 sequence: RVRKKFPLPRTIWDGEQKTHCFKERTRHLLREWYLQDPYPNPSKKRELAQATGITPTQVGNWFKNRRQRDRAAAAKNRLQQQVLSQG

SIX6 [2] = target: T2, SIX6 (Homo sapiens, UniProt O95475 114-200)
T2 sequence: T1 sequence with I54L

HOXA4 [3] = target: HOXA4 (Homo sapiens, UniProt Q00056 201-287, W262R)
HOXA4 (Homo sapiens, UniProt Q00056 201-287, W262R), sequence (Q00056 201-287 W262R): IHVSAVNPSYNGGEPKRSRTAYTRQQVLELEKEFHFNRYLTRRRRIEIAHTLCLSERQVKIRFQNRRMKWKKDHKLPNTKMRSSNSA

ALX4 [4] = target: ALX4 (Homo sapiens, UniProt Q9H161 200-286)
ALX4 (Homo sapiens, UniProt Q9H161 200-286), sequence (Q9H161 200-286): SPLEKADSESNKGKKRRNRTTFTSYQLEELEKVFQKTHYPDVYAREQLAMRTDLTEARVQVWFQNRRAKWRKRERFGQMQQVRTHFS

ALX4 [5] = target: ALX4 (Homo sapiens, UniProt Q9H161 200-286, Q225E)
ALX4 (Homo sapiens, UniProt Q9H161 200-286, Q225E), sequence (Q9H161 200-286 Q225E): as the sequence (Q9H161 200-286) above, with Q26E counted along it

HOXA4 [6] = target: HOXA4 (Homo sapiens, UniProt Q00056 201-287, R217L)
HOXA4 (Homo sapiens, UniProt Q00056 201-287, R217L), sequence (Q00056 201-287 R217L): as the sequence (Q00056 201-287 W262R) above, with R17L, R62W counted along it

HOXA4 [7] = target: HOXA4 (Homo sapiens, UniProt Q00056 201-287)
HOXA4 (Homo sapiens, UniProt Q00056 201-287), sequence (Q00056 201-287): as the sequence (Q00056 201-287 W262R) above, with R62W counted along it

HOXA4 [8] = target: HOXA4 (Homo sapiens, UniProt Q00056 201-287, W262F)
HOXA4 (Homo sapiens, UniProt Q00056 201-287, W262F), sequence (Q00056 201-287 W262F): as the sequence (Q00056 201-287 W262R) above, with R62F counted along it

HOXC10 [9] = target: HOXC10 (Homo sapiens, UniProt Q9NYD6 254-340)
HOXC10 (Homo sapiens, UniProt Q9NYD6 254-340), sequence (Q9NYD6 254-340): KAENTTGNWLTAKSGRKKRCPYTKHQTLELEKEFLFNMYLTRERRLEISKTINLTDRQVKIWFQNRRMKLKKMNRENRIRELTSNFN

ALX3 [10] = target: ALX3 (Homo sapiens, UniProt O95076 139-225, N203Q)
ALX3 (Homo sapiens, UniProt O95076 139-225, N203Q), sequence (O95076 139-225 N203Q): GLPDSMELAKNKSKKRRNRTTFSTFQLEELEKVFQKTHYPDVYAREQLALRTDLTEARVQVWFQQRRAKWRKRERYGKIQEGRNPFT

HOXC10 [11] = target: HOXC10 (Homo sapiens, UniProt Q9NYD6 254-340, K271E)
HOXC10 (Homo sapiens, UniProt Q9NYD6 254-340, K271E), sequence (Q9NYD6 254-340 K271E): as the sequence (Q9NYD6 254-340) above, with K18E counted along it

ALX3 [12] = target: ALX3 (Homo sapiens, UniProt O95076 139-225)
ALX3 (Homo sapiens, UniProt O95076 139-225), sequence (O95076 139-225): as the sequence (O95076 139-225 N203Q) above, with Q65N counted along it

ALX3 [13] = target: ALX3 (Homo sapiens, UniProt O95076 139-225, L168Q)
ALX3 (Homo sapiens, UniProt O95076 139-225, L168Q), sequence (O95076 139-225 L168Q): as the sequence (O95076 139-225 N203Q) above, with L30Q, Q65N counted along it

ALX3 [14] = target: ALX3 (Homo sapiens, UniProt O95076 139-225, L168V)
ALX3 (Homo sapiens, UniProt O95076 139-225, L168V), sequence (O95076 139-225 L168V): as the sequence (O95076 139-225 N203Q) above, with L30V, Q65N counted along it

ALX3 [15] = target: ALX3 (Homo sapiens, UniProt O95076 139-225, N203S)
ALX3 (Homo sapiens, UniProt O95076 139-225, N203S), sequence (O95076 139-225 N203S): as the sequence (O95076 139-225 N203Q) above, with Q65S counted along it

PAX4 [16] = target: T3, PAX4 (Homo sapiens, UniProt O43316 9-242, R200K)
T3 sequence: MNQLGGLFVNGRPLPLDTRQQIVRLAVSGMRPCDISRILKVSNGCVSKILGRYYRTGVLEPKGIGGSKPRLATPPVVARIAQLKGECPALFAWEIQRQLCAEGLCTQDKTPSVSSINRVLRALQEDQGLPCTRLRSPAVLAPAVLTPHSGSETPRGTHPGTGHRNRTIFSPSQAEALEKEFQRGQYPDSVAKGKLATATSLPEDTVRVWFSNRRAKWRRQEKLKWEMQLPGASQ

PAX4 [17] = target: T4, PAX4 (Homo sapiens, UniProt O43316 9-242)
T4 sequence: T3 sequence with K192R

PAX4 [18] = target: T5, PAX4 (Homo sapiens, UniProt O43316 9-242, R200Q)
T5 sequence: T3 sequence with K192Q

PAX4 [19] = target: T6, PAX4 (Homo sapiens, UniProt O43316 9-242, F177V)
T6 sequence: T3 sequence with F169V, K192R

PAX4 [20] = target: T7, PAX4 (Homo sapiens, UniProt O43316 9-242, F177Y)
T7 sequence: T3 sequence with F169Y, K192R

PAX4 [21] = target: T8, PAX4 (Homo sapiens, UniProt O43316 9-242, R227W)
T8 sequence: T3 sequence with K192R, R219W

PRRX1 [22] = target: PRRX1 (Homo sapiens, UniProt P54821 80-166, F113S)
PRRX1 (Homo sapiens, UniProt P54821 80-166, F113S), sequence (P54821 80-166 F113S): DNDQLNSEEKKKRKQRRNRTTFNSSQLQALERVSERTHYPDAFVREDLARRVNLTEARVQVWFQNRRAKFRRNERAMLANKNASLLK

HOXA2 [23] = target: HOXA2 (Homo sapiens, UniProt O43364 129-215, R185T)
HOXA2 (Homo sapiens, UniProt O43364 129-215, R185T), sequence (O43364 129-215 R185T): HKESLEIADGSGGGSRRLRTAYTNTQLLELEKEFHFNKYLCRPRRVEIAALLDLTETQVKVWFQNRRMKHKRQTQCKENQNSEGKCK

NKX2-6 [24] = target: T9, NKX2-6 (Homo sapiens, UniProt A6NCS4 118-204)
T9 sequence: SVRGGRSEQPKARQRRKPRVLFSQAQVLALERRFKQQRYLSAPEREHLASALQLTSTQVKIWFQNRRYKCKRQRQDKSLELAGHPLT

HOXA2 [25] = target: HOXA2 (Homo sapiens, UniProt O43364 129-215, R185K)
HOXA2 (Homo sapiens, UniProt O43364 129-215, R185K), sequence (O43364 129-215 R185K): as the sequence (O43364 129-215 R185T) above, with T57K counted along it

NKX2-6 [26] = target: T10, NKX2-6 (Homo sapiens, UniProt A6NCS4 118-204, F151L)
T10 sequence: T9 sequence with F34L

HOXA2 [27] = target: HOXA2 (Homo sapiens, UniProt O43364 129-215, Y150S)
HOXA2 (Homo sapiens, UniProt O43364 129-215, Y150S), sequence (O43364 129-215 Y150S): as the sequence (O43364 129-215 R185T) above, with Y22S, T57R counted along it

PRRX1 [28] = target: PRRX1 (Homo sapiens, UniProt P54821 80-166)
PRRX1 (Homo sapiens, UniProt P54821 80-166), sequence (P54821 80-166): as the sequence (P54821 80-166 F113S) above, with S34F counted along it

HOXA2 [29] = target: HOXA2 (Homo sapiens, UniProt O43364 129-215)
HOXA2 (Homo sapiens, UniProt O43364 129-215), sequence (O43364 129-215): as the sequence (O43364 129-215 R185T) above, with T57R counted along it

HOXB6 [30] = target: HOXB6 (Homo sapiens, UniProt P17509 132-218, K202E)
HOXB6 (Homo sapiens, UniProt P17509 132-218, K202E), sequence (P17509 132-218 K202E): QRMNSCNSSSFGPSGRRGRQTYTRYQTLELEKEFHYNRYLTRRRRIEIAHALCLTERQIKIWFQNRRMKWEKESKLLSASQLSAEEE

HOXB6 [31] = target: HOXB6 (Homo sapiens, UniProt P17509 132-218)
HOXB6 (Homo sapiens, UniProt P17509 132-218), sequence (P17509 132-218): as the sequence (P17509 132-218 K202E) above, with E71K counted along it

HOXA7 [32] = target: HOXA7 (Homo sapiens, UniProt P31268 116-202)
HOXA7 (Homo sapiens, UniProt P31268 116-202), sequence (P31268 116-202): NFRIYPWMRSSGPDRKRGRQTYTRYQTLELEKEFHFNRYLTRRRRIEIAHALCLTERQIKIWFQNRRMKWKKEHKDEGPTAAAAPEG

PROP1 [33] = target: PROP1 (Homo sapiens, UniProt O75360 56-141)
PROP1 (Homo sapiens, UniProt O75360 56-141), sequence (O75360 56-141): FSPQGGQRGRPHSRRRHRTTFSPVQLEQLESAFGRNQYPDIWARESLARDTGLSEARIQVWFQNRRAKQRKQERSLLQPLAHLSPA

PROP1 [34] = target: PROP1 (Homo sapiens, UniProt O75360 56-141, R99H)
PROP1 (Homo sapiens, UniProt O75360 56-141, R99H), sequence (O75360 56-141 R99H): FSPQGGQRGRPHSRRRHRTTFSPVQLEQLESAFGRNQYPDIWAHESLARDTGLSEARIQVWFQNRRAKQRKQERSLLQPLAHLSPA

PROP1 [35] = target: PROP1 (Homo sapiens, UniProt O75360 56-141, F88S)
PROP1 (Homo sapiens, UniProt O75360 56-141, F88S), sequence (O75360 56-141 F88S): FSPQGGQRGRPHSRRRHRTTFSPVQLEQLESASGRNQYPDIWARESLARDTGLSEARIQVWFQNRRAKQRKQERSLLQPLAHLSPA

HOXA7 [36] = target: HOXA7 (Homo sapiens, UniProt P31268 116-202, W177C)
HOXA7 (Homo sapiens, UniProt P31268 116-202, W177C), sequence (P31268 116-202 W177C): as the sequence (P31268 116-202) above, with W62C counted along it

Q: With ATACTAAC as the sequence, how does the binding signal (SIX6 [1]) read?
A: The binding signal was 10.1 upbm affinity estimate (log intensity, higher = more binding, comparable within an allelic series).

Q: And the binding signal (SIX6 [2])?
A: Its binding signal is 10.1 upbm affinity estimate (log intensity, higher = more binding, comparable within an allelic series).

Q: Which results are given for ACCTTCGC?
A: binding signal (HOXA4 [3]): 9.98 upbm affinity estimate (log intensity, higher = more binding, comparable within an allelic series); binding signal (ALX4 [4]): 8.16 upbm affinity estimate (log intensity, higher = more binding, comparable within an allelic series); binding signal (ALX4 [5]): 8.2 upbm affinity estimate (log intensity, higher = more binding, comparable within an allelic series); binding signal (HOXA4 [6]): 9.99 upbm affinity estimate (log intensity, higher = more binding, comparable within an allelic series); binding signal (HOXA4 [7]): 9.8 upbm affinity estimate (log intensity, higher = more binding, comparable within an allelic series); binding signal (HOXA4 [8]): 10.1 upbm affinity estimate (log intensity, higher = more binding, comparable within an allelic series)

Q: Which results are given for CCGGCAGG?
A: binding signal (HOXA4 [3]): 9.95 upbm affinity estimate (log intensity, higher = more binding, comparable within an allelic series); binding signal (HOXC10 [9]): 10.2 upbm affinity estimate (log intensity, higher = more binding, comparable within an allelic series); binding signal (HOXA4 [6]): 9.86 upbm affinity estimate (log intensity, higher = more binding, comparable within an allelic series); binding signal (ALX3 [10]): 7.82 upbm affinity estimate (log intensity, higher = more binding, comparable within an allelic series); binding signal (HOXA4 [7]): 10 upbm affinity estimate (log intensity, higher = more binding, comparable within an allelic series); binding signal (HOXC10 [11]): 9.98 upbm affinity estimate (log intensity, higher = more binding, comparable within an allelic series); binding signal (ALX3 [12]): 7.72 upbm affinity estimate (log intensity, higher = more binding, comparable within an allelic series); binding signal (ALX3 [13]): 7.79 upbm affinity estimate (log intensity, higher = more binding, comparable within an allelic series); binding signal (ALX3 [14]): 7.78 upbm affinity estimate (log intensity, higher = more binding, comparable within an allelic series); binding signal (HOXA4 [8]): 9.96 upbm affinity estimate (log intensity, higher = more binding, comparable within an allelic series); binding signal (ALX3 [15]): 7.86 upbm affinity estimate (log intensity, higher = more binding, comparable within an allelic series)

Q: With CCCTGGTC as the sequence, how does the binding signal (HOXA4 [3]) read?
A: Its binding signal is 9.79 upbm affinity estimate (log intensity, higher = more binding, comparable within an allelic series).

Q: And the binding signal (PAX4 [16])?
A: Its binding signal is 9.07 upbm affinity estimate (log intensity, higher = more binding, comparable within an allelic series).

Q: And the binding signal (PAX4 [17])?
A: The binding signal was 9.08 upbm affinity estimate (log intensity, higher = more binding, comparable within an allelic series).

Q: What about the binding signal (HOXA4 [6]) of the same sequence?
A: The binding signal was 9.68 upbm affinity estimate (log intensity, higher = more binding, comparable within an allelic series).

Q: What about the binding signal (PAX4 [18]) of the same sequence?
A: Its binding signal is 9.25 upbm affinity estimate (log intensity, higher = more binding, comparable within an allelic series).

Q: What about the binding signal (PAX4 [19]) of the same sequence?
A: The binding signal was 9.22 upbm affinity estimate (log intensity, higher = more binding, comparable within an allelic series).

Q: And the binding signal (HOXA4 [7])?
A: Its binding signal is 9.69 upbm affinity estimate (log intensity, higher = more binding, comparable within an allelic series).

Q: And the binding signal (PAX4 [20])?
A: The binding signal was 9.15 upbm affinity estimate (log intensity, higher = more binding, comparable within an allelic series).

Q: What about the binding signal (PAX4 [21]) of the same sequence?
A: The binding signal was 9.21 upbm affinity estimate (log intensity, higher = more binding, comparable within an allelic series).

Q: What about the binding signal (HOXA4 [8]) of the same sequence?
A: Its binding signal is 9.7 upbm affinity estimate (log intensity, higher = more binding, comparable within an allelic series).

Q: For GCCCCGAC, which binding signal (HOXA4 [3]) is on record?
A: Its binding signal is 9.84 upbm affinity estimate (log intensity, higher = more binding, comparable within an allelic series).

Q: What about the binding signal (HOXC10 [9]) of the same sequence?
A: Its binding signal is 10.1 upbm affinity estimate (log intensity, higher = more binding, comparable within an allelic series).

Q: And the binding signal (PRRX1 [22])?
A: Its binding signal is 9.25 upbm affinity estimate (log intensity, higher = more binding, comparable within an allelic series).

Q: What about the binding signal (HOXA2 [23]) of the same sequence?
A: Its binding signal is 7.21 upbm affinity estimate (log intensity, higher = more binding, comparable within an allelic series).

Q: What about the binding signal (HOXA4 [6]) of the same sequence?
A: Its binding signal is 9.94 upbm affinity estimate (log intensity, higher = more binding, comparable within an allelic series).

Q: And the binding signal (NKX2-6 [24])?
A: Its binding signal is 9.63 upbm affinity estimate (log intensity, higher = more binding, comparable within an allelic series).

Q: What about the binding signal (HOXA2 [25]) of the same sequence?
A: The binding signal was 10.4 upbm affinity estimate (log intensity, higher = more binding, comparable within an allelic series).

Q: What about the binding signal (HOXA4 [7]) of the same sequence?
A: The binding signal was 9.87 upbm affinity estimate (log intensity, higher = more binding, comparable within an allelic series).

Q: And the binding signal (HOXC10 [11])?
A: Its binding signal is 10.1 upbm affinity estimate (log intensity, higher = more binding, comparable within an allelic series).

Q: And the binding signal (NKX2-6 [26])?
A: Its binding signal is 9.35 upbm affinity estimate (log intensity, higher = more binding, comparable within an allelic series).

Q: And the binding signal (HOXA2 [27])?
A: The binding signal was 10.5 upbm affinity estimate (log intensity, higher = more binding, comparable within an allelic series).

Q: What about the binding signal (HOXA4 [8]) of the same sequence?
A: The binding signal was 10.1 upbm affinity estimate (log intensity, higher = more binding, comparable within an allelic series).

Q: What about the binding signal (PRRX1 [28]) of the same sequence?
A: Its binding signal is 9.52 upbm affinity estimate (log intensity, higher = more binding, comparable within an allelic series).

Q: And the binding signal (HOXA2 [29])?
A: Its binding signal is 7.3 upbm affinity estimate (log intensity, higher = more binding, comparable within an allelic series).

Q: How did the binding signal (HOXA4 [3]) turn out when GCCGGCCC was run?
A: The binding signal was 9.58 upbm affinity estimate (log intensity, higher = more binding, comparable within an allelic series).

Q: And the binding signal (HOXB6 [30])?
A: Its binding signal is 8.94 upbm affinity estimate (log intensity, higher = more binding, comparable within an allelic series).

Q: And the binding signal (HOXA4 [6])?
A: Its binding signal is 9.63 upbm affinity estimate (log intensity, higher = more binding, comparable within an allelic series).

Q: And the binding signal (NKX2-6 [24])?
A: Its binding signal is 9.25 upbm affinity estimate (log intensity, higher = more binding, comparable within an allelic series).

Q: And the binding signal (HOXA4 [7])?
A: Its binding signal is 9.78 upbm affinity estimate (log intensity, higher = more binding, comparable within an allelic series).

Q: And the binding signal (NKX2-6 [26])?
A: The binding signal was 9.24 upbm affinity estimate (log intensity, higher = more binding, comparable within an allelic series).

Q: What about the binding signal (HOXA4 [8]) of the same sequence?
A: The binding signal was 9.8 upbm affinity estimate (log intensity, higher = more binding, comparable within an allelic series).

Q: And the binding signal (HOXB6 [31])?
A: The binding signal was 8.94 upbm affinity estimate (log intensity, higher = more binding, comparable within an allelic series).

Q: Which results are given for CCCCCTTC?
A: binding signal (HOXA4 [3]): 9.36 upbm affinity estimate (log intensity, higher = more binding, comparable within an allelic series); binding signal (HOXA7 [32]): 7.86 upbm affinity estimate (log intensity, higher = more binding, comparable within an allelic series); binding signal (HOXC10 [9]): 9.64 upbm affinity estimate (log intensity, higher = more binding, comparable within an allelic series); binding signal (HOXA4 [6]): 9.27 upbm affinity estimate (log intensity, higher = more binding, comparable within an allelic series); binding signal (ALX3 [10]): 7.42 upbm affinity estimate (log intensity, higher = more binding, comparable within an allelic series); binding signal (HOXA4 [7]): 9.19 upbm affinity estimate (log intensity, higher = more binding, comparable within an allelic series); binding signal (HOXC10 [11]): 9.78 upbm affinity estimate (log intensity, higher = more binding, comparable within an allelic series); binding signal (ALX3 [12]): 7.43 upbm affinity estimate (log intensity, higher = more binding, comparable within an allelic series); binding signal (PROP1 [33]): 6.16 upbm affinity estimate (log intensity, higher = more binding, comparable within an allelic series); binding signal (PROP1 [34]): 5.96 upbm affinity estimate (log intensity, higher = more binding, comparable within an allelic series); binding signal (ALX3 [13]): 7.31 upbm affinity estimate (log intensity, higher = more binding, comparable within an allelic series); binding signal (ALX3 [14]): 7.27 upbm affinity estimate (log intensity, higher = more binding, comparable within an allelic series); binding signal (PROP1 [35]): 5.76 upbm affinity estimate (log intensity, higher = more binding, comparable within an allelic series); binding signal (HOXA7 [36]): 8.09 upbm affinity estimate (log intensity, higher = more binding, comparable within an allelic series); binding signal (HOXA4 [8]): 9.31 upbm affinity estimate (log intensity, higher = more binding, comparable within an allelic series); binding signal (ALX3 [15]): 7.33 upbm affinity estimate (log intensity, higher = more binding, comparable within an allelic series)
